Measurements as given in PubChem BioAssay (EPA / NIEHS).
Calls of active or inactive are those of the source. Rule for the calls: active = hit-call score of the fitted dose curve at least 0.9, where 1 is the maximum; inactive = score below 0.9.

Tests used:
Settings in all cases: mRNA level, 48 h; actives raise or lower the signal
[1] = read-out: Forkhead box O3 (FOXO3), FOXO3 (gene 2309); assay: LTEA_HepaRG_FOXO3: Life Technologies and Expression Analysis (LTEA) Assay for Forkhead box O3 (FOXO3) using HepaRG (AID 2283459)
Procedure, shortened: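 FOXO3 transcript measured by qRT-PCR (normalized to ACTB, GAPDH, POLR2A) after 48 h exposure of HepaRG cells in serum-free induction medium. Duplicates, eight half-log concentrations up to 100 uM, 0.5% DMSO; gain or loss fitted against DMSO.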

[2] = read-out: ABC Transporter (ABCB1), ABCB1 (gene 5243); assay: LTEA_HepaRG_ABCB1: Life Technologies and Expression Analysis (LTEA) Assay for ABC Transporter (ABCB1) using HepaRG (AID 2283460)
Procedure, shortened: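 ABCB1 transcript level measured by TaqMan qRT-PCR against three housekeeping genes after 48 h chemical exposure of differentiated HepaRG cells. Top concentration 100 uM, half-log steps, eight points, 0.5% DMSO vehicle; bidirectional fit relative to DMSO.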

[3] = read-out: growth arrest and DNA damage 45 (GADD45B), GADD45B (gene 4616); assay: LTEA_HepaRG_GADD45B: Life Technologies and Expression Analysis (LTEA) Assay for growth arrest and DNA damage 45 (GADD45B) using HepaRG (AID 2283461)
Procedure, shortened: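 Human HepaRG monolayers receive chemicals for 48 h at eight half-log concentrations, highest 100 uM, in 0.5% DMSO. Expression is measured by TaqMan qRT-PCR and normalized to ACTB, GAPDH and POLR2A.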

[4] = read-out: ABC Transporter (ABCC3), ABCC3 (gene 8714); assay: LTEA_HepaRG_ABCC3: Life Technologies and Expression Analysis (LTEA) Assay for ABC Transporter (ABCC3) using HepaRG (AID 2283462)
Procedure, shortened: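 Transcriptional change of ABCC3 in HepaRG after 48 h treatment, determined by qRT-PCR normalized to endogenous controls. Concentrations spanned eight half-log steps to 100 uM in 0.5% DMSO.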

[5] = read-out: ABC Transporter (ABCB11), ABCB11 (gene 8647); assay: LTEA_HepaRG_ABCB11: Life Technologies and Expression Analysis (LTEA) Assay for ABC Transporter (ABCB11) using HepaRG (AID 2283463)
Procedure, shortened: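 ABCB11 transcript levels quantified by TaqMan qRT-PCR against three housekeeping genes after 48 h chemical exposure of HepaRG cultures. Concentrations up to 100 uM in half-log steps, 0.5% DMSO vehicle; both induction and suppression scored.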

[6] = read-out: Broad substrate specificity ATP-binding cassette transporter ABCG2 (Homo sapiens) (UniProt Q9UNQ0); assay: LTEA_HepaRG_ABCG2: Life Technologies and Expression Analysis (LTEA) Assay for ABC Transporter (ABCG2) using HepaRG (AID 2283465)
Procedure, shortened: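 ABCG2 transcript was quantified by TaqMan qRT-PCR against three housekeeping genes in HepaRG cells. Cells were treated in duplicate for 48 h across an 8-point half-log series up to 100 uM, with 0.5% DMSO vehicle. Gain or loss versus DMSO was fit.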

[7] = read-out: ATP-citrate lyase (ACLY), ACLY (gene 47); assay: LTEA_HepaRG_ACLY: Life Technologies and Expression Analysis (LTEA) Assay for ATP-citrate lyase (ACLY) using HepaRG (AID 2283466)
Procedure, shortened: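 ACLY mRNA quantified by qRT-PCR on Fluidigm arrays against three housekeeping genes, after 48 h chemical treatment of HepaRG cells (top concentration 100 uM, half-log steps, 0.5% DMSO vehicle). Up- or down-regulation fitted relative to DMSO.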

[8] = read-out: Alkaline Phosphatase, Placental (ALPP) gene, ALPP (gene 250); assay: LTEA_HepaRG_ALPP: Life Technologies and Expression Analysis (LTEA) Assay for Alkaline Phosphatase, Placental (ALPP) gene using HepaRG (AID 2283468);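 for AC50: differentiated human HepaRG liver cells in serum-free induction medium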
Procedure, shortened: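 Using human liver HepaRG cells, chemicals are tested in duplicate over 48 h at half-log concentrations topping at 100 uM; phenobarbital 1 mM serves as induction control. ALPP mRNA change by qRT-PCR, bidirectional fit against vehicle.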

[9] = read-out: Bcl-2 (BAD) gene, BAD (gene 572); assay: LTEA_HepaRG_BAD: Life Technologies and Expression Analysis (LTEA) Assay for Bcl-2 (BAD) gene using HepaRG (AID 2283469)
Procedure, shortened: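 Read-out: qRT-PCR of BAD mRNA, normalized to three housekeeping genes. Human HepaRG cultures got 48 h chemical exposure in 0.5% DMSO, duplicate eight-point half-log series topping at 100 uM. Gain or loss of signal fitted versus DMSO vehicle.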

[10] = read-out: Bcl-2 (BAX) gene, BAX (gene 581); assay: LTEA_HepaRG_BAX: Life Technologies and Expression Analysis (LTEA) Assay for Bcl-2 (BAX) gene using HepaRG (AID 2283470)
Procedure, shortened: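 qRT-PCR read-out of BAX mRNA, normalized to three housekeeping genes, after 48 h chemical exposure of human HepaRG cells in serum-free induction medium; eight-point half-log series, top 100 uM, 0.5% DMSO vehicle; bidirectional fit versus DMSO.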

[11] = read-out: adenosine kinase (ADK) gene, ADK (gene 132); assay: LTEA_HepaRG_ADK: Life Technologies and Expression Analysis (LTEA) Assay for adenosine kinase (ADK) gene using HepaRG (AID 2283471)
Procedure, shortened: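 HepaRG (human liver), 48 h chemical exposure, 8-pt half-log series, top 100 uM, 0.5% DMSO vehicle. Readout: ADK mRNA by qRT-PCR vs housekeeping genes; bidirectional curve fit relative to DMSO baseline.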

[12] = read-out: Alpha-fetoprotein (AFP) gene, AFP (gene 174); assay: LTEA_HepaRG_AFP: Life Technologies and Expression Analysis (LTEA) Assay for Alpha-fetoprotein (AFP) gene using HepaRG (AID 2283472)
Procedure, shortened: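 qRT-PCR (Fluidigm TaqMan) readout of AFP transcript, normalized to three housekeeping genes, fitted bidirectionally against 0.5% DMSO baseline. HepaRG cells received chemicals for 48 h in serum-free induction medium, top concentration 100 uM, half-log steps.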

[13] = read-out: Apolipoprotein A-V (APOA5) gene, APOA5 (gene 116519); assay: LTEA_HepaRG_APOA5: Life Technologies and Expression Analysis (LTEA) Assay for Apolipoprotein A-V (APOA5) gene using HepaRG (AID 2283474)
Procedure, shortened: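 Concentration-response of APOA5 expression in HepaRG: eight half-log doses to 100 uM, 48 h, qRT-PCR normalized to ACTB/GAPDH/POLR2A, bidirectional fitting with 0.5% DMSO as baseline.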

[14] = read-out: Apoptosis regulator Bcl-2 (Homo sapiens) (UniProt P10415); assay: LTEA_HepaRG_BCL2: Life Technologies and Expression Analysis (LTEA) Assay for Bcl-2 gene using HepaRG (AID 2283475);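 note: BCL2 transcript by TaqMan qRT-PCR normalised to ACTB GAPDH and POLR2A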
Procedure, shortened: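 qRT-PCR read-out (Fluidigm TaqMan) of BCL2 transcript, normalised to three housekeeping genes, after 48 h chemical exposure of HepaRG cells; 8-point half-log series, top 100 uM, 0.5% DMSO vehicle. Gain or loss of signal fitted relative to DMSO baseline.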

[15] = read-out: Bcl-2 (BID) gene, BID (gene 637); assay: LTEA_HepaRG_BID: Life Technologies and Expression Analysis (LTEA) Assay for Bcl-2 (BID) gene using HepaRG (AID 2283476)
Procedure, shortened: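 HepaRG, 48 h exposure, 8-pt half-log series, top 100 uM, 0.5% DMSO vehicle, duplicates. Readout: BID mRNA by TaqMan qRT-PCR; housekeeping-normalized; bidirectional curve fit vs DMSO baseline.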

BCL2L11 (gene 10018) = assay: LTEA_HepaRG_BCL2L11: Life Technologies and Expression Analysis (LTEA) Assay for Bcl-2 (BCL2L11) gene using HepaRG (AID 2283473)
Procedure, shortened: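 Human hepatic HepaRG cultures are treated 48 h with test chemicals (maximum 100 uM, 0.5% DMSO vehicle). Expression of BCL2L11 is measured by qRT-PCR against ACTB, GAPDH and POLR2A, with activity in either direction scored relative to vehicle.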

[16] = read-out: ABC Transporter (ABCC2), ABCC2 (gene 1244); assay: LTEA_HepaRG_ABCC2: Life Technologies and Expression Analysis (LTEA) Assay for ABC Transporter (ABCC2) using HepaRG (AID 2283464)
Procedure, shortened: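 After plating and 48 h culture, HepaRG medium is replaced with serum-free induction medium and chemicals are added (8 concentrations, max 100 uM, 0.5% DMSO) for 48 h. Total RNA then undergoes qRT-PCR for ABCC2 with housekeeping normalization.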

[17] = read-out: Peroxisomal acyl-coenzyme A oxidase 1 (ACOX1) gene, ACOX1 (gene 51); assay: LTEA_HepaRG_ACOX1: Life Technologies and Expression Analysis (LTEA) Assay for Peroxisomal acyl-coenzyme A oxidase 1 (ACOX1) gene using HepaRG (AID 2283467)
Procedure, shortened: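 ACOX1 transcript levels were quantified by TaqMan qRT-PCR against three housekeeping genes after 48 h chemical exposure of differentiated human HepaRG cells. Exposure used eight half-log steps topping at 100 uM, 0.5% DMSO vehicle, in duplicate. Bidirectional curve fits were made relative to DMSO.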

Measured: AC50

Sequence of Broad substrate specificity ATP-binding cassette transporter ABCG2 (Homo sapiens) (Q9UNQ0 whole entry, looked up): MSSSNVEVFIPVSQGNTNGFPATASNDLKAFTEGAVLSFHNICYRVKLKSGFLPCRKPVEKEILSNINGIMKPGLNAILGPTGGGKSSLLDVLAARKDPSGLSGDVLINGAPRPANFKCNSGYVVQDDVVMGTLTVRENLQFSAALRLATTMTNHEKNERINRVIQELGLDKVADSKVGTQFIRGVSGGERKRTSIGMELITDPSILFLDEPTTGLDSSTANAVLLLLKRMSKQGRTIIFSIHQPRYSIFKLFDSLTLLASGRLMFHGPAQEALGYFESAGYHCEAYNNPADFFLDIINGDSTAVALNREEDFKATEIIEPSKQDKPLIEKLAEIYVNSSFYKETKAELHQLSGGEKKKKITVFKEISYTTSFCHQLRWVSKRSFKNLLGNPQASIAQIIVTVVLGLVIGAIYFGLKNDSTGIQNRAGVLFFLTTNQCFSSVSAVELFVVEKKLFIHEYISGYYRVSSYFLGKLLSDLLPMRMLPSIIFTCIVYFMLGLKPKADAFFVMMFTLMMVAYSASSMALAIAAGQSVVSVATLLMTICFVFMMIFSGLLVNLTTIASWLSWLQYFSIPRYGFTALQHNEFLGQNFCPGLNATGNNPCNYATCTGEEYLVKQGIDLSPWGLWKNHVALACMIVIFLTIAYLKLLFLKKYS
Sequence of Apoptosis regulator Bcl-2 (Homo sapiens) (P10415 whole entry, looked up): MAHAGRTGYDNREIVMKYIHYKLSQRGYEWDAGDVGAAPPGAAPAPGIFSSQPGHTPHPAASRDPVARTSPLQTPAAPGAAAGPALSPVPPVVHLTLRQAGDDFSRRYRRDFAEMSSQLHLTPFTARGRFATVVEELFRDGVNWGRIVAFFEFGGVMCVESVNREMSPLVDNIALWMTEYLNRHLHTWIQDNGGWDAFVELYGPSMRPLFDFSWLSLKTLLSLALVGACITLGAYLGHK

O=C(Nc1ccc([N+](=O)[O-])cc1Cl)c1cc(Cl)ccc1O
active: [2] 2.25 µM | [3] 3.32 µM | [4] 3.52 µM | [5] 3.37 µM | [6] 17 µM | [7] 3.76 µM | [8] 15.9 µM | [9] 3.89 µM | [10] 6.15 µM | [11] 3.07 µM | [12] 20.4 µM | [13] 4.26 µM | [14] 3.54 µM
inactive: [1] | [15]

COC(=O)c1ccccc1C(=O)O
not listed: [16] | [17]
inactive: all other assays above

CC(=O)[C@H]1CC[C@H]2[C@@H]3CCC4=CC(=O)CC[C@]4(C)[C@H]3CC[C@]12C
active: [2] 79.3 µM | [3] 30 µM | [4] 28.2 µM | [5] 58.5 µM | [6] 12.5 µM | [7] 83.2 µM | [8] 30 µM | [10] 27 µM | [11] 88.7 µM | [12] 24.4 µM | BCL2L11 (gene 10018) 12.8 µM | [13] 34 µM | [14] 23 µM
inactive: [1] | [9] | [15]

CCCCC(CC)COC(=O)c1ccccc1C(=O)O (centres undefined)
active: [2] 74.9 µM | [5] 41.9 µM
not listed: [16] | [17]
inactive: all other assays above

CCOC(=O)COc1cc(-n2ncc(C(F)(F)F)c(C)c2=O)c(F)cc1Cl
not listed: [16] | [17]
inactive: all other assays above

CCN(CC)C(=O)c1cccc(C)c1
active: [16] 21.5 µM
not listed: [17]
inactive: all other assays above

CC(C)(C)[C@@H](O)[C@@H](Cc1ccc(Cl)cc1)n1cncn1
active: [2] 8.74 µM | [7] 50 µM
not listed: [3] | [16] | [17]
inactive: all other assays above

Oc1ccc(C(c2ccc(O)cc2)C(Cl)(Cl)Cl)cc1
active: [1] 82.9 µM | [3] 93.8 µM | [6] 75.4 µM | [7] 78.5 µM | [11] 75.9 µM | [13] 79.7 µM | [15] 84.8 µM
not listed: [5] | [16] | [17]
inactive: all other assays above

CCCCCOC(=O)COc1cc(N2C(=O)C3=C(CCCC3)C2=O)c(F)cc1Cl
not listed: [16] | [17]
inactive: all other assays above

COC(=O)CSc1cc(N=c2sc(=O)n3n2CCCC3)c(F)cc1Cl
active: [2] 25.6 µM
not listed: [16] | [17]
inactive: all other assays above

CCNc1nc(N)nc(Cl)n1
not listed: [16] | [17]
inactive: all other assays above

CCCOC(=O)c1ccc(C(=O)OCCC)nc1
not listed: [16]
inactive: all other assays above

COC(=O)c1ccc(I)cc1S(=O)(=O)NC(=O)Nc1nc(C)nc(OC)n1
not listed: [16] | [17]
inactive: all other assays above

C[C@]12CC[C@@H]3c4ccc(O)cc4C[C@@H](CCCCCCCCCS(=O)CCCC(F)(F)C(F)(F)F)[C@H]3[C@@H]1CC[C@@H]2O (some centres undefined)
active: [2] 27.8 µM | [4] 30.9 µM | [5] 10.5 µM | [9] 0.045 µM | [12] 33.1 µM | BCL2L11 (gene 10018) 0.0755 µM | [13] 50 µM | [14] 0.0469 µM | [15] 0.0682 µM
inactive: [1] | [3] | [6] | [7] | [8] | [10] | [11]

CCOC(=O)C(C)Oc1ccc(Oc2nc3ccc(Cl)cc3o2)cc1 (centres undefined)
active: [5] 9.92 µM | [13] 11.5 µM
not listed: [16] | [17]
inactive: all other assays above
